From PubChem BioAssay (EPA / NIEHS)
Inconclusive results are not listed. The source made the active and inactive calls. Rule for the calls: active = hit-call score of the fitted dose curve at least 0.9, where 1 is the maximum; inconclusive = response in the unintended direction; inactive = score below 0.9.

Key:
[1] = molecular target: Peroxisome proliferator-activated receptor gamma (Homo sapiens) (UniProt P37231); test: ATG_PPARg_TRANS: Attagene TRANS-FACTORIAL HepG2 Assay for human Peroxisome Proliferator-activated Receptor-gamma (PPARg) (AID 2283007)
Outline: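 Human hepatoma HepG2, transient MRTU transfection, 24 h treatment. mRNA reporter signal by RT-PCR plus capillary electrophoresis, fluorescence detection; fitted for increase over DMSO negative control.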

[2] = molecular target: Nuclear receptor subfamily 1 group I member 2 (Homo sapiens) (UniProt O75469); test: ATG_PXR_TRANS: Attagene TRANS-FACTORIAL HepG2 Assay for human Pregnane X Receptor (PXR) (AID 2283008)
Outline: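 Transactivation by exogenous PXR–GAL4 fusion measured as reporter transcript induction after 24 h compound treatment of transfected human HepG2 cells. Read-out via RT-PCR and capillary electrophoresis of labelled fragments, fitted upward relative to DMSO.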

[3] = molecular target: human RAR-related Orphan Receptor beta (RORb), RORB (gene 6096) (UniProt Q92753); test: ATG_RORb_TRANS: Attagene TRANS-FACTORIAL HepG2 Assay for human RAR-related Orphan Receptor beta (RORb) (AID 2283010)
Outline: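 HepG2, transient MRTU transfection (GAL4-UAS reporters, exogenous NR-Gal4 chimeras); 24 h compound exposure; total RNA → RT-PCR → 6-FAM primer extension → HpaI digest → CE fluorescence. Positive direction vs DMSO baseline.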

[4] = molecular target: Retinoic acid receptor RXR-alpha (Homo sapiens) (UniProt P19793); test: ATG_RXRa_TRANS: Attagene TRANS-FACTORIAL HepG2 Assay for human Retinoid X Receptor alpha (RXRa) (AID 2283012)
Outline: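 Read-out: fluorescent reporter-transcript fragments quantified by capillary electrophoresis after RT-PCR. Transiently transfected HepG2 cells carrying GAL4-UAS reporters and NR-GAL4 chimeras were exposed to chemical for 24 h; activity scored as increase over DMSO.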

[5] = molecular target: human Thyroid Receptor alpha (THRa1), THRA (gene 7067) (UniProt P10827); test: ATG_THRa1_TRANS: Attagene TRANS-FACTORIAL HepG2 Assay for human Thyroid Receptor alpha (THRa1) (AID 2283014)
Outline: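 HepG2 cells transiently transfected with multiplexed GAL4-UAS reporter units for exogenous chimeric THRa1-Gal4; reporter mRNA measured 24 h after dosing by RT-PCR, 6-FAM labelling, HpaI digestion and capillary electrophoresis. Gain-of-signal fitted versus DMSO baseline.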

[6] = molecular target: Retinoic acid receptor alpha (Homo sapiens) (UniProt P10276); test: ATG_RARa_TRANS: Attagene TRANS-FACTORIAL HepG2 Assay for human Retinoic Acid Receptor alpha (RARa) (AID 2283005)
Outline: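 HepG2 transiently transfected with multiplex GAL4-UAS reporter units including a human RARa–GAL4 chimera; 24 h compound exposure. Reporter mRNA quantified by RT-PCR, 6-FAM labeling and capillary electrophoresis; gain of signal versus DMSO.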

[7] = molecular target: human Retinoic Acid Receptor gamma (RARg), RARG (gene 5916) (UniProt P13631); test: ATG_RARg_TRANS: Attagene TRANS-FACTORIAL HepG2 Assay for human Retinoic Acid Receptor gamma (RARg) (AID 2283009)
Outline: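 Readout: reporter transcript levels via RT-PCR, 6-FAM primer-extension labelling, HpaI digestion and capillary electrophoresis. Cells: HepG2 carrying transfected RARg-GAL4 chimera plus UAS reporter set. Dosing 24 h; DMSO negative control.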

[8] = molecular target: human RAR-related Orphan Receptor gamma (RORg), RORC (gene 6097) (UniProt P51449); test: ATG_RORg_TRANS: Attagene TRANS-FACTORIAL HepG2 Assay for human RAR-related Orphan Receptor gamma (RORg) (AID 2283011)
Outline: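 Readout: reporter transcript induction (RT-PCR, fluorescent primer extension, capillary electrophoresis) after 24 h compound exposure of transiently transfected HepG2 cells carrying a RORg-Gal4 chimera and GAL4-UAS reporters; DMSO served as baseline, with increasing signal fitted.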

[9] = molecular target: human Retinoid X Receptor beta (RXRb), RXRB (gene 6257) (UniProt P28702); test: ATG_RXRb_TRANS: Attagene TRANS-FACTORIAL HepG2 Assay for human Retinoid X Receptor beta (RXRb) (AID 2283013)
Outline: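 Read-out: reporter mRNA induction via RT-PCR plus capillary electrophoresis fluorescence, analysed as signal increase relative to DMSO. Cells were human HepG2, transiently transfected with GAL4-UAS reporter constructs and chimeric receptor-Gal4 fusions, dosed for 24 h.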

[10] = molecular target: human Retinoic Acid Receptor beta (RARb), RARB (gene 5915) (UniProt P10826); test: ATG_RARb_TRANS: Attagene TRANS-FACTORIAL HepG2 Assay for human Retinoic Acid Receptor beta (AID 2283004)
Outline: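 HepG2 cells transiently transfected with multiplexed GAL4-UAS reporter units expressing chimeric NR–Gal4 fusions; 24 h compound exposure. Reporter mRNA quantified by RT-PCR, 6-FAM labelling, HpaI digestion and capillary electrophoresis; gain-of-signal fitted against DMSO baseline.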

Measured: AC50

Retinoic acid receptor alpha (Homo sapiens), sequence (P10276 whole entry, looked up, the tested form may be a part): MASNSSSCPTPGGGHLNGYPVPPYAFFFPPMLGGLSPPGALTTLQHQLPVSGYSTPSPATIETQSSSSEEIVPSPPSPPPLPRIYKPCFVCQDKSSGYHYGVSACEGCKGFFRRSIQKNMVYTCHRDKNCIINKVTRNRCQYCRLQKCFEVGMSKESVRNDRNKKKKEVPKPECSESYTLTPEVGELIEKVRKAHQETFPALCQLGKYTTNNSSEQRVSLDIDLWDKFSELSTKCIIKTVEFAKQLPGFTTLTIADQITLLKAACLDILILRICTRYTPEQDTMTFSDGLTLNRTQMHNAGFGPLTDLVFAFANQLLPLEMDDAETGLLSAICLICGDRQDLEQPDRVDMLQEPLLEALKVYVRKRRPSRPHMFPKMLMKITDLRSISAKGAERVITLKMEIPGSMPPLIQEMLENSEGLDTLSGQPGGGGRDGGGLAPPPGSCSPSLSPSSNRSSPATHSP
Peroxisome proliferator-activated receptor gamma (Homo sapiens), sequence (P37231 whole entry, looked up): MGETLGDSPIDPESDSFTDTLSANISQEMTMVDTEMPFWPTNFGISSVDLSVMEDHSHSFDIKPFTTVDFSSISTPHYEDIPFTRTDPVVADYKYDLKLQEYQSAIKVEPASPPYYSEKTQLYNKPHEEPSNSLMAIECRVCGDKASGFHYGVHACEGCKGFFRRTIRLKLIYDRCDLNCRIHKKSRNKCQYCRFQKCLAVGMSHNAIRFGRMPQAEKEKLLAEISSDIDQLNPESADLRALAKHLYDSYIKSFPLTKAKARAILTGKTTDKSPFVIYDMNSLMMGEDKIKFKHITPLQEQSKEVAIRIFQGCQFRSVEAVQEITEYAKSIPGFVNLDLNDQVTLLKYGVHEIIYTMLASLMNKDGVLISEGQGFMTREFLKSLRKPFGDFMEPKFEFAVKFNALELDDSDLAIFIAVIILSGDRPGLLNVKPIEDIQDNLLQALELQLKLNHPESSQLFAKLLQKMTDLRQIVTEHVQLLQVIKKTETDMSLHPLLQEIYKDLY
Nuclear receptor subfamily 1 group I member 2 (Homo sapiens), sequence (O75469 whole entry, looked up, the tested form may be a part): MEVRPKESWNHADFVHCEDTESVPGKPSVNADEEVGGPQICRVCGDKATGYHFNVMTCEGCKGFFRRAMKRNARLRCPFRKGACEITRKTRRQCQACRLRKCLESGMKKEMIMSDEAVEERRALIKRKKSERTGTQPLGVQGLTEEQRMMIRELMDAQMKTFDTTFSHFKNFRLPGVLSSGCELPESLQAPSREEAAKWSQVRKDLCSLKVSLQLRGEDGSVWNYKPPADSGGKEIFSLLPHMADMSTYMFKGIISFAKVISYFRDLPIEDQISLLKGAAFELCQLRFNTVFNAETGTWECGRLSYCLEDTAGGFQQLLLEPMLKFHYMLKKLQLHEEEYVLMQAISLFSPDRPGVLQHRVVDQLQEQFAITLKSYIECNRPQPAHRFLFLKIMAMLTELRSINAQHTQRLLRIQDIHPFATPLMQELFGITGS
human Thyroid Receptor alpha (THRa1), THRA (gene 7067), sequence (P10827 whole entry, looked up, the tested form may be a part): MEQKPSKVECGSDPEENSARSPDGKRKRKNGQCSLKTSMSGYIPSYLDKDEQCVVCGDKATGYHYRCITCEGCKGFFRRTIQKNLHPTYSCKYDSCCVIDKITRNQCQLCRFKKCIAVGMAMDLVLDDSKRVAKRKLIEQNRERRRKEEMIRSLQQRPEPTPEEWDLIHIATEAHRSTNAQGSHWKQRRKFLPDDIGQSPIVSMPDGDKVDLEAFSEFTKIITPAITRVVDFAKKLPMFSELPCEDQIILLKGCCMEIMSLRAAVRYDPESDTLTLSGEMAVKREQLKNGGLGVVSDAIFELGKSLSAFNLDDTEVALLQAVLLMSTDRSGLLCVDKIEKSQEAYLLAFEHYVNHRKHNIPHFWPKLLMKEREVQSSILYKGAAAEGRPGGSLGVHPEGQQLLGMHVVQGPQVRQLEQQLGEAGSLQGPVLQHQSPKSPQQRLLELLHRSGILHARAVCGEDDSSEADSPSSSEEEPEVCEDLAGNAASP
human RAR-related Orphan Receptor gamma (RORg), RORC (gene 6097), sequence (P51449 whole entry, looked up, the tested form may be a part): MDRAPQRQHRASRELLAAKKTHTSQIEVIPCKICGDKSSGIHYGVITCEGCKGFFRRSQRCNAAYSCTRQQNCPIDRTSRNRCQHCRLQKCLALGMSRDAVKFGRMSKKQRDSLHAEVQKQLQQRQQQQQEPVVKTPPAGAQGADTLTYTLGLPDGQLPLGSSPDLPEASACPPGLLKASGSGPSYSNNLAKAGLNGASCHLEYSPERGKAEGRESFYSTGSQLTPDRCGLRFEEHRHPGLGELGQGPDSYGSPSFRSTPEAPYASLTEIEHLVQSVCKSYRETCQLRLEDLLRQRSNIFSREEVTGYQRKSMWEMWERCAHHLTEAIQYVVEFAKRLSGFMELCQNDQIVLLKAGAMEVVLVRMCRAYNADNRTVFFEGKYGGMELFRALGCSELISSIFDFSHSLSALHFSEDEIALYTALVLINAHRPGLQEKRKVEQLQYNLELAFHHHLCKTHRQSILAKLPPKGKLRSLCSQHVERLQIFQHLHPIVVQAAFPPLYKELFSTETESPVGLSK
human Retinoid X Receptor beta (RXRb), RXRB (gene 6257), sequence (P28702 whole entry, looked up, the tested form may be a part): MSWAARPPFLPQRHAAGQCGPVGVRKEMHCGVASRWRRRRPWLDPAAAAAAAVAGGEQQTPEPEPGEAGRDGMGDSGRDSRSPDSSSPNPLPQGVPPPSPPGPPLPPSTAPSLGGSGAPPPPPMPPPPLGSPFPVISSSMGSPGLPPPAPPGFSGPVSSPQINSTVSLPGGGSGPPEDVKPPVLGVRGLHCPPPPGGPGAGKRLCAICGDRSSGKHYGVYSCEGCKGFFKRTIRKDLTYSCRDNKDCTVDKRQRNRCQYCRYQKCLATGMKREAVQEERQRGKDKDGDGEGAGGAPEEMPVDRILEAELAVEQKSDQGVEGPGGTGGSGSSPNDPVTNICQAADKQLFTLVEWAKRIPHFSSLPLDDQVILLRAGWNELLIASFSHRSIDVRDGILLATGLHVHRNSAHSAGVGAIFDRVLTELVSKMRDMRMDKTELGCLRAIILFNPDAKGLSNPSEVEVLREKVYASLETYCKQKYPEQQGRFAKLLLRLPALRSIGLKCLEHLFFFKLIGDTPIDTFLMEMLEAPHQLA
human Retinoic Acid Receptor beta (RARb), RARB (gene 5915), sequence (P10826 whole entry, looked up, the tested form may be a part): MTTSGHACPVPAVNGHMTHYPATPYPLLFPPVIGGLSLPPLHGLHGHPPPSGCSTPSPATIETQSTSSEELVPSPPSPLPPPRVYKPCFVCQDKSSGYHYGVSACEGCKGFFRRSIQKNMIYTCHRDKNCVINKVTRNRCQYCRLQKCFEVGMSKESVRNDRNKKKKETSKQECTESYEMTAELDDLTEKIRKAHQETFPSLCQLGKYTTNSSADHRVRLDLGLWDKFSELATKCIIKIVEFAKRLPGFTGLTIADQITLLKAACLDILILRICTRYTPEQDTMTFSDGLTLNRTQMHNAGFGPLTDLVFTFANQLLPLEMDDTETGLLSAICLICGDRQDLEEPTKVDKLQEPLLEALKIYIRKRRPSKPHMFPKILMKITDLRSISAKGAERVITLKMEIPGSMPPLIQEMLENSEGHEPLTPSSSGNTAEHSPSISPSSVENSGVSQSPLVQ
Retinoic acid receptor RXR-alpha (Homo sapiens), sequence (P19793 whole entry, looked up, the tested form may be a part): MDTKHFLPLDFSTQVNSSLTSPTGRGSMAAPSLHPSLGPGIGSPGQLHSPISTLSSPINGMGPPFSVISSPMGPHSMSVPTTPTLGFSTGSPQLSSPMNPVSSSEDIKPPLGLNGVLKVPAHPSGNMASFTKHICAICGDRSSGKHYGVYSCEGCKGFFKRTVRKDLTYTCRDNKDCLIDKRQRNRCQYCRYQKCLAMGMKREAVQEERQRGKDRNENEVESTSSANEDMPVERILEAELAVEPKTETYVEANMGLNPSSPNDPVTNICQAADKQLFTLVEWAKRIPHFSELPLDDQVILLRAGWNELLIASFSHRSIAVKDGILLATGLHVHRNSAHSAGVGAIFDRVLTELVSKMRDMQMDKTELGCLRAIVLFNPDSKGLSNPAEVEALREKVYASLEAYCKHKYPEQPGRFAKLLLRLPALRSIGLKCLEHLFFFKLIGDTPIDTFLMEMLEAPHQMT
human Retinoic Acid Receptor gamma (RARg), RARG (gene 5916), sequence (P13631 whole entry, looked up, the tested form may be a part): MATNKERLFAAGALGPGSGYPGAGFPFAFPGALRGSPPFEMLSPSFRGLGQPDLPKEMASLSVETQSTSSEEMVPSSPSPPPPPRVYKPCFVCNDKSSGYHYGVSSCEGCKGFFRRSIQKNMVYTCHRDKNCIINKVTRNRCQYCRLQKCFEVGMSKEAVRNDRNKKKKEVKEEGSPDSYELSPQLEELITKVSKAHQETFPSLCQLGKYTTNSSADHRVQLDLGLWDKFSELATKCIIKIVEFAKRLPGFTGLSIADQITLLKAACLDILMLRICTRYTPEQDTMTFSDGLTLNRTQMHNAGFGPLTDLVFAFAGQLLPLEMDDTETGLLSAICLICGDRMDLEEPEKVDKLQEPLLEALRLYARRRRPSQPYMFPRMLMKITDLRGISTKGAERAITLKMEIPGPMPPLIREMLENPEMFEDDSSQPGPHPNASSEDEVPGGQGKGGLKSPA
human RAR-related Orphan Receptor beta (RORb), RORB (gene 6096), sequence (Q92753 whole entry, looked up, the tested form may be a part): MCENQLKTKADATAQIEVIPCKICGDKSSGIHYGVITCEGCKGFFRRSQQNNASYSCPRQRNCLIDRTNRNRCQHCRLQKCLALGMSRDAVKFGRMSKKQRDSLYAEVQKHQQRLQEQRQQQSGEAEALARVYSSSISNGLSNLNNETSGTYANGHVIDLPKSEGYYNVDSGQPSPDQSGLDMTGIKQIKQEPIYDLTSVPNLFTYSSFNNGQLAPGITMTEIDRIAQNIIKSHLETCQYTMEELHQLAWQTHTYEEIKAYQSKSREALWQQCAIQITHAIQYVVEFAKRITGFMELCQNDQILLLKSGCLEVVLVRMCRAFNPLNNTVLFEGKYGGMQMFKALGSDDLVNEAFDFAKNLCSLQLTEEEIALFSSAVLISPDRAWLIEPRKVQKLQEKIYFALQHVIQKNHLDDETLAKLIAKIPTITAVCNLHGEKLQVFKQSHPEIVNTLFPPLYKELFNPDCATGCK

CC(C)c1ccc2cc(C(C)C)ccc2c1
active: [2] 7.42 µM
inactive: [1] | [3] | [4] | [5]

C=C(C)[C@H]1CC=C(C)CC1
not listed: [1] | [5] | [10]
inactive: all other assays above

OCCCS
inactive: [1] | [8] | [4]

O=C(/C=C/C=C/c1ccc2c(c1)OCO2)N1CCCCC1
inactive: [4]
active: [1] 6.43 µM | [2] 0.893 µM

Cc1ccc([N+](=O)[O-])cc1S(=O)(=O)O
inactive: [1] | [2] | [3] | [8]

CO[Si](CCC1CCC2OC2C1)(OC)OC (centres undefined)
inactive: [1] | [8] | [4] | [5]

CC1=CC[C@H](C(C)C)C=C1
inactive: [8] | [4]
active: [1] 27.9 µM | [2] 0.822 µM | [9] 40.2 µM

C=C(C)[C@@H]1CCC2=CCC[C@@H](C)[C@]2(C)C1
active: [9] 47.6 µM
inactive: [1]

CC(=O)OCc1ccco1
inactive: [6] | [1] | [2] | [3] | [8]

CC=CC(=O)N(CC)c1ccccc1C
inactive: [10] | [1] | [3] | [8] | [5]

CC(=O)Nc1nnc(S(N)(=O)=O)s1
inactive: [3] | [8] | [4]

CC(C)(C)c1n[nH]c(=O)n(N)c1=O
inactive: [10] | [1] | [2] | [7] | [8] | [4]

O=CN1CCCCC1
inactive: [6] | [4] | [9]

C=CC(=O)NC(C)(C)CS(=O)(=O)O
inactive: [6] | [1] | [3] | [8] | [9] | [5]

O=C(O)C(c1ccc(Cl)cc1)c1ccc(Cl)cc1
inactive: [2]

O=Cc1ccc(CO)o1
inactive: [6] | [8]

C[Si](C)O[Si](C)(C)O[Si](C)(C)O[Si](C)C
not listed: [3] | [6] | [8]
inactive: all other assays above

Cc1cc(=O)n(-c2ccccc2)n1C
inactive: [2] | [3] | [8] | [4] | [5]

CC1=CC[C@H]2C[C@@H]1C2(C)C
inactive: [6] | [1] | [8] | [4]

CCCCCc1ccc(Cl)cc1
inactive: [1] | [2] | [8] | [9]

CC(C)(C)c1ccc(N)cc1
inactive: [1] | [2] | [3] | [8] | [4] | [9]

Cn1c([N+](=O)[O-])cnc1COC(N)=O
inactive: [6] | [5]

Cn1c(=O)[nH]c2ncn(C)c2c1=O
inactive: [6] | [2] | [3] | [9]

COC(=O)c1cc(Cl)ccc1[N+](=O)[O-]
active: [1] 19.7 µM
inactive: [2] | [4]

C=C[Si](C)(C)O[Si](C)(C)C=C
inactive: [10] | [6] | [3] | [8] | [4] | [5]

CC1(C)[C@H]2CC[C@]1(C)C(=O)C2
inactive: [10] | [2] | [8] | [4]

c1cc(N(CC2CO2)CC2CO2)ccc1OCC1CO1 (centres undefined)
inactive: [1] | [2] | [7] | [5]

NNC(=O)c1cccc(C(=O)NN)c1
inactive: [2] | [7] | [5]

Cc1cc(C)c(C)c(O)c1
inactive: [10] | [1] | [2] | [4] | [9] | [5]

COC(=O)C1=C(C)NC(C)=C(C(=O)OCC(C)C)C1c1ccccc1[N+](=O)[O-] (centres undefined)
active: [1] 6.19 µM
inactive: [5]

C=C(C)c1cccc(C(C)(C)N=C=O)c1
active: [1] 5.62 µM | [2] 0.0915 µM
inactive: [10] | [8] | [5]

CC(C)=CCC/C(C)=C\C#N
active: [2] 29.3 µM
inactive: [10] | [1] | [3] | [8] | [9]

CC(C)CC(O)Cc1ccccc1 (centres undefined)
inactive: [6] | [1] | [2] | [7] | [9] | [5]

CCCCC(CC)CCC(CC(C)C)OS(=O)(=O)O (centres undefined)
active: [1] 36.6 µM | [2] 5.35 µM
inactive: [3]

O=C(OCC1CCC2OC2C1)C1CCC2OC2C1 (centres undefined)
inactive: [9]

C[Si](C)(CCCN)O[Si](C)(C)CCCN
inactive: [1] | [2] | [8] | [4]

SCCc1cnccn1
inactive: [1] | [2] | [8] | [4]

CCCC(=O)OCc1ccccc1
inactive: [6] | [8] | [4]

C1CN(SSN2CCOCC2)CCO1
inactive: [1] | [2]

CNC(=S)N(C)C
inactive: [6] | [1] | [2] | [8] | [4] | [9]
